Test results as given in PubChem BioAssay AID504339 (National Center for Advancing Translational Sciences (NCATS), 2011).
Screen size: about 390,000 compounds; about 17,000 (4.4%) were called active. Entries that show only a call come without a potency. Roughly 8% stayed inconclusive and do not appear here. The call rests on the fitted dose curve; in most records, active means well fitted inhibition curve with a large enough effect; inconclusive means small, poorly fitted or top-dose-only effect; inactive means no such curve, though single readings can be large or run the other way. Only a selection was taken, and actives are over-represented in it overall.

These molecules were tested against Lysine-specific demethylase 4A (Homo sapiens) (UniProt O75164) (assay: qHTS Assay for Inhibitors of JMJD2A-Tudor Domain). Settings: AlphaScreen JMJD2A-Tudor / H3K4me3 peptide binding; series mostly up to 114 µM.
Sequence of Lysine-specific demethylase 4A (Homo sapiens) (O75164 whole entry, looked up, the tested form may be a part): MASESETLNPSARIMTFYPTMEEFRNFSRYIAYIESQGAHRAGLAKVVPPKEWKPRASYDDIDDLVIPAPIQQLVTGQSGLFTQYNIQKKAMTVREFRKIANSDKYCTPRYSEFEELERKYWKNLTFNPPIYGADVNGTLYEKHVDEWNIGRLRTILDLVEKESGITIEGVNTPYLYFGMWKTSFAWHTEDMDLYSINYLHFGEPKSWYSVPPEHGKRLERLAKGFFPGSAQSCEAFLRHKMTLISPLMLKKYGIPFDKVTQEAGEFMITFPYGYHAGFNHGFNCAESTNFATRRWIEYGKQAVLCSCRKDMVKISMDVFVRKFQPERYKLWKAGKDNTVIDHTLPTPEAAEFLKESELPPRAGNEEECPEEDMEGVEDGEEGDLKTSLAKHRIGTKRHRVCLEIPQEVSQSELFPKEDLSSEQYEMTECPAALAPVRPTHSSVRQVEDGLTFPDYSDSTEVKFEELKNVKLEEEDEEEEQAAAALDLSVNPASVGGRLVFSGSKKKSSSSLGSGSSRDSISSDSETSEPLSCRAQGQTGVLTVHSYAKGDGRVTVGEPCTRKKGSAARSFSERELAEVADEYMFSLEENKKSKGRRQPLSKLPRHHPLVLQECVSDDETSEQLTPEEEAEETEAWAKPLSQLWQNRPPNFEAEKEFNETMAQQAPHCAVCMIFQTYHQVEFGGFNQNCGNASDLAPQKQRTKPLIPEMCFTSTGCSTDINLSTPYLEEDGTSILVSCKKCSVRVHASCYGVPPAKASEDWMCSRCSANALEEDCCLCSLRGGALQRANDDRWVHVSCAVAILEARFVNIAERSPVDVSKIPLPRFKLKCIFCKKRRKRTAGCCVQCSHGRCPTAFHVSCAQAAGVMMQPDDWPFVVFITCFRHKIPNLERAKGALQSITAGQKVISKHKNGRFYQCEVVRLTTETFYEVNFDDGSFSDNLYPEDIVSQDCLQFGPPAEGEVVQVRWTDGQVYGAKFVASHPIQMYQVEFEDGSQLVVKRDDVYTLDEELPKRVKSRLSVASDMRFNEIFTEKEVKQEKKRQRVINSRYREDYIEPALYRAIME
Further: nearly all actives have a fitted effect of over 50% in size.
Potency means the concentration at half of the fitted maximal effect.

Row | Structure (SMILES) | Potency
1 | CCOc1ccc(CC(=O)NC2CCN(Cc3ccccc3)CC2)cc1 | inactive
2 | CCCCNc1ccc(-c2nc(-c3ccncc3)no2)cc1[N+](=O)[O-] | inactive
3 | CCc1nn(CC(=O)N2CCN(c3cccc(C(F)(F)F)c3)CC2)c(=O)c2cc3occc3n12 | inactive
4 | CCC(C)(C)NC(=O)C(c1cccc(OC)c1OC)N(CC(C)C)C(=O)CCC(=O)Nc1cc(C)on1 (centres undefined) | 11.2 µM (active)
5 | CCOc1ccc(Nc2c(S(=O)(=O)c3ccccc3)cnc3ccccc23)cc1 | inactive
6 | COc1ccccc1-c1nnc(NC(=O)c2cccc(N3C(=O)CCC3=O)c2)o1 | 35.5 µM (active)
7 | Cc1noc2ncnc(NCc3ccccc3Cl)c12 | inactive
8 | Cc1ccc(C(=O)CC2(O)C(=O)N(CCc3ccccc3)c3ccc(Br)cc32)cc1 (centres undefined) | inactive
9 | C#CCOCCOCCOCCNc1nc(N2CCN(C(=O)C(Cc3ccc(O)cc3)n3cc(C(N)CC(C)C)nn3)CC2)nc(N2CCN(C(=O)C(Cc3ccc(O)cc3)n3cc(C(N)C(C)CC)nn3)CC2)n1 (centres undefined) | 50.1 µM (active)
10 | CCCCOc1ccc(CNC(=O)c2ccc3c(c2)N(C)C(=O)C2CCCCN32)cc1 (centres undefined) | inactive
11 | COc1ccc(CC(=O)NCCc2sc3nc(-c4ccc(OC)cc4)nn3c2C)cc1 | inactive
12 | CCOc1ccccc1NC(=O)C1CCCN(S(=O)(=O)c2cn(C)cn2)C1 (centres undefined) | inactive
13 | CC(CN1CCOCC1)c1ccccc1 (centres undefined) | inactive
14 | Cc1ccc(CSc2nnc(-c3cnccn3)n2C)cc1 | inactive
15 | C/C(=N/NC(=O)c1ccn(C)n1)c1ccncc1 | inactive
16 | CN(C)c1ccc(Nc2c3c4c(cccc4n(C)c2=O)C(=O)c2ccccc2-3)cc1 | 3.55 µM (active)
17 | CCOc1ccc(S(=O)(=O)Nc2ccc3oc4c(c3c2)CC(C)CC4)cc1 (centres undefined) | inactive
18 | CCN(CC)CCNC(=O)Cn1ncc2c3ccccc3n(Cc3ccccc3C)c2c1=O | inactive
19 | COc1cc2ccccc2cc1C(=O)Nc1cccc(-c2nc3ccccc3o2)c1 | inactive
20 | Cc1cccc(C(C)C)c1NC(=O)C(NS(=O)(=O)c1cccc2nsnc12)c1ccccc1 (centres undefined) | inactive
21 | Cc1ccc(OC(=O)CSc2nnc(-c3cccs3)o2)cc1 | inactive
22 | COc1ccc(S(=O)(=O)NCC(c2ccco2)N2CCOCC2)cc1 (centres undefined) | inactive
23 | COc1ccc(Cc2nnc(NS(=O)(=O)Cc3ccccc3)s2)cc1 | inactive
24 | O=C(NCCc1ccccc1)c1ccc2c(c1)N(Cc1ccc(F)cc1)C(=O)c1ccccc1S2(=O)=O | inactive
25 | CCOc1ccc(N(CC)C(=O)C2CCN(S(=O)(=O)c3cccc4nonc34)CC2)cc1 | inactive

Row | Structure (SMILES) | Potency
26 | Cc1cc(NC(=O)Nc2ccccc2[N+](=O)[O-])no1 | 22.4 µM (active)
27 | CC(=O)c1ccc(NC(=O)c2nc3nc(C)cc(C(F)F)n3n2)cc1 | inactive
28 | CCn1c(SCC(=O)Nc2nccs2)nnc1-c1ccncc1 | inactive
29 | COc1ccc2nc(N3C(=O)C(O)=C(C(=O)c4ccco4)C3c3ccco3)sc2c1 (centres undefined) | 0.794 µM (active)
30 | COCCNC(=O)CSc1c(C)cnc2c1c(=O)n(C)c(=O)n2C | inactive
31 | Cc1nn(CC(=O)Nc2ccc3c(c2)OCO3)c(C)c1[N+](=O)[O-] | inactive
32 | Cc1ccc(Cn2cc(CCC(=O)NCc3ccc(OC(C)C)cc3)c3ccccc32)cc1 | inactive
33 | Cc1ccc2nc(COc3cccc(NC(=O)c4cccc(Cl)c4)c3)cc(=O)n2c1 | inactive
34 | CC(C)c1ccc(NC(=O)CN(C)S(=O)(=O)c2ccc3c(c2)c(=O)n(C)c(=O)n3C)cc1 | inactive
35 | CCCOc1cccc(C(=O)Nc2cccc(NC(=O)c3ccc(C(C)(C)C)cc3)c2)c1 | inactive
36 | CCN(CC)CCCSc1nc2ccccc2s1 | 28.2 µM (active)
37 | CC(C)CCNc1nc(N2CCCC2)c2c(c1C#N)CCN(C)C2 | 44.7 µM (active)
38 | Cc1nc2ccccc2nc1N/N=C/c1ccc(O)cc1O | 14.1 µM (active)
39 | COC(=O)c1ccc(/C=N/NC(=O)C(=O)N2CCCCCC2)cc1 | inactive
40 | Cc1ccccc1CSCCNC(=O)C1CCN(S(=O)(=O)Cc2ccccc2)CC1 | inactive
41 | O=C1Cc2cc(S(=O)(=O)Nc3ccc(OC(F)(F)F)cc3)cc3c2N1CCC3 | inactive
42 | COc1ccc(CNC(=O)Cn2nnc(-c3ccc(S(C)(=O)=O)cc3)n2)cc1 | inactive
43 | CC(C)(C)OC(=O)N1CCC(NC(=O)c2[nH]cnc2C(=O)N[C@@H](Cc2ccccc2)C(=O)OCc2ccccc2)CC1 | inactive
44 | CNC(=O)[C@]1(C(F)(F)F)C[C@H](CCc2ccccc2)CCCO1 | inactive
45 | Cc1ccccc1OCC(=O)N(Cc1cccc(F)c1)C1CCS(=O)(=O)C1 (centres undefined) | inactive
46 | COc1ccccc1C(=O)N/C(=C/c1ccco1)C(=O)Nc1ccc(C(=O)O)cc1 | 25.1 µM (active)
47 | O=C(c1cn2ccccc2n1)N1CCc2c([nH]c3ccccc23)C1c1ccccn1 (centres undefined) | inactive
48 | CCNS(=O)(=O)c1ccc(NC(=O)CSc2nc(-c3ccco3)cc(C(F)(F)F)n2)cc1 | inactive
49 | CC1CCC2(CC1)N=C(c1ccccc1)C(=O)N2CC(=O)Nc1ccc(F)c(Cl)c1 (centres undefined) | inactive
